In all, about 64,000 compounds went through this assay and about 2,200 (3.4%) were called active. This is one part of a sample in which actives are shown more often than they occur.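 How the source made its calls: active means calcium fluorescence response, raw or row-and-column corrected B-score, differing from the plate sample mean either way at a set confidence level, mostly lower; inactive means the rest.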
Target: Muscarinic acetylcholine receptor M1 (Rattus norvegicus) (UniProt P08482)
Test: antagonists of rat M1 muscarinic receptor (AID 628)
Conditions: CHO-M1 cells, Fluo-4 calcium, ACh EC80 antagonist mode; at 10 µM; stronger effect = lower value

Sequence of Muscarinic acetylcholine receptor M1 (Rattus norvegicus) (P08482 whole entry, looked up): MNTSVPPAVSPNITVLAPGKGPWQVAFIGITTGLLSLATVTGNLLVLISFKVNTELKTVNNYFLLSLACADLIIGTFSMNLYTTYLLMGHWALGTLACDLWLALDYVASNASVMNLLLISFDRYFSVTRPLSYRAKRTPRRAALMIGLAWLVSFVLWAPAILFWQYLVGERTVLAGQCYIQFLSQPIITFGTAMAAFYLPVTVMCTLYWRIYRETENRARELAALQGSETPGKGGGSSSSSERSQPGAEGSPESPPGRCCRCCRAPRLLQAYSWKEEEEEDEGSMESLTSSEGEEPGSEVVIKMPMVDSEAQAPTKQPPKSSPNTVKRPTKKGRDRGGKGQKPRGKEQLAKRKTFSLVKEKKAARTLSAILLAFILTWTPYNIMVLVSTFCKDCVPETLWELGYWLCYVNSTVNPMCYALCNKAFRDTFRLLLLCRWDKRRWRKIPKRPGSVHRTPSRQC

Compound | B-score
O=C(CCCn1c(=O)[nH]c2cc(Cl)ccc2c1=O)NCCN1CCN(c2ccccc2)CC1 | 12.4 (active)
COC(=O)c1cc(Cl)c(NC(=O)c2ccco2)cc1OC | 0.0739 (inactive)
CCOc1ccccc1NC(=O)CCc1ccc(C)o1 | 0.759 (inactive)
O=C(O)CN(Cc1ccco1)S(=O)(=O)c1ccccc1 | 0.346 (inactive)
CCCc1[nH]nc2c1C(c1ccc(Br)s1)C(C#N)=C(N)O2 (stereo not given) | 0.255 (inactive)
CCOc1ccc(C2C(C(=O)NC)=C(C)Nc3nc4ccccc4n32)cc1OC (stereo not given) | -3.24 (active)
Cc1ccc(NC(=O)CN(C)S(=O)(=O)c2cnc[nH]2)cc1C | 0.0747 (inactive)
Cc1ccc(N2CCN(S(=O)(=O)c3ccc(F)cc3)CC2)c(C)c1 | 1.98 (active)
O=C(CCS(=O)(=O)c1ccccc1)Nc1nc2c(s1)CCCC2 | 1.02 (inactive)
COC(=O)c1cn(-c2ccccc2)nc1-c1cccnc1 | -0.00204 (inactive)
Cc1ccnc(SCCn2c(N(C)Cc3ccccc3)nc3c2c(=O)n(C)c(=O)n3C)n1 | 0.589 (inactive)
COc1ccccc1N(CC(=O)N1CCCCC1)S(=O)(=O)c1ccccc1 | -0.874 (inactive)
COc1ccc(-n2ncc3c(N4CCCc5ccccc54)ncnc32)cc1 | 0.508 (inactive)
CCS(=O)(=O)n1nc(-c2ccc(OC)cc2)nc1SC | 0.364 (inactive)
CC(=O)Nc1cccc(NC(=O)c2c(-c3ccccc3)noc2C)c1 | 0.424 (inactive)
Cc1cc(Cl)c(S(=O)(=O)NCc2cccnc2)cc1OCC(N)=O | 0.63 (inactive)
CC(=O)N1CCN(c2cccc(C)c2C)CC1 | 0.482 (inactive)
CCCCOC(=O)c1[nH]c(C)c(C(=O)OC)c1C | 1.78 (active)
Cn1cc(S(=O)(=O)N2CCC(Cc3ccccc3)CC2)c(=O)n(C)c1=O | 1.21 (inactive)
Cc1ccccc1C(OCC(O)CN1CCCCC1CCO)c1ccccc1 (stereo not given) | -3.65 (active)
CC[C@]1(O)CC2CN(CCc3c([nH]c4ccccc34)[C@@](C(=O)OC)(c3cc4c(cc3OC)N(C=O)[C@H]3[C@@](O)(C(=O)OC)[C@H](OC(C)=O)[C@]5(CC)C=CCN6CC[C@]43[C@@H]65)C2)C1 (stereo not given in full) | -6.81 (active)
COc1cccc(NC(=O)Cn2cnc3sc(C)c(S(=O)(=O)N4CCN(C)CC4)c3c2=O)c1 | 0.144 (inactive)
COc1ccc(-c2nnn(Cc3nc(N)nc(N4CCCCC4)n3)n2)cc1 | -1.19 (active)
CCOC(=O)N1CC=C2C(C#N)=C(N)C(C#N)(C#N)[C@H](c3cccs3)[C@H]2C1 | 0.673 (inactive)

Compound | B-score
CCN1C(=O)c2cccc3c(N)ccc1c23 | -0.102 (inactive)
CCn1c(SCC(=O)Nc2cc(C)c(Cl)cc2OC)nnc1-c1ccco1 | 0.0151 (inactive)
Cn1c(C(=O)NCCCN2CCN(c3cccc(Cl)c3)CC2)cc2c(=O)n(C)c3ccccc3c21 | -1.91 (inactive)
Cc1ccsc1-c1nc(CSCC(=O)NCCN2CCCC2)c(C)o1 | -4.42 (active)
Cn1c(CCN2CCCCCC2)nc2cc(NC(=O)Nc3ccccc3)ccc21 | -12.1 (active)
CN(CCCC(=O)Nc1nccs1)S(=O)(=O)c1ccc(Cl)cc1 | 0.248 (inactive)
COC(=O)c1ccc(C2C3=C(Nc4nnnn42)c2ccccc2OC3)cc1 (stereo not given) | -2.33 (active)
Cc1nc(NCCN)c(C#N)c2c1COC(C)(C)C2 | 0.614 (inactive)
CCCc1nnc(NC(=O)CN2C(=O)c3ccccc3S2(=O)=O)s1 | -0.485 (inactive)
COc1cc(C(=O)Nc2oc(-c3ccccc3)c(-c3ccccc3)c2C#N)cc(OC)c1OC | -0.934 (inactive)
CCCN1CC=C2C(C#N)=C(N)C(C#N)(C#N)C(c3cc(OC)ccc3OC)C2C1 (stereo not given) | -2.33 (active)
CCCOc1ccc(C2c3c(oc4cc(C)c(C)cc4c3=O)C(=O)N2CCCN2CCOCC2)cc1 (stereo not given) | -2.07 (inactive)
CNC(=O)CSc1nnnn1-c1ccc(C)cc1C | -0.461 (inactive)
COc1ccc(N2CCN(CCNC(=O)CCN3C(=O)COc4ccccc43)CC2)cc1 | 1.04 (inactive)
COC(=O)Cc1cc(=O)n(-c2nc3ccccc3s2)[nH]1 | 0.181 (inactive)
CCCc1[nH]nc2c1C(c1ccc(OC)c(Cn3nc(C)c(Br)c3C)c1)C(C#N)=C(N)O2 (stereo not given) | -0.527 (inactive)
COc1ccc(S(=O)(=O)Nc2ccc(S(=O)(=O)N3CCCCC3)cc2)cc1OC | 0.8 (inactive)
COc1cccc(-c2nnc(N(C)C(=O)c3ccno3)s2)c1 | 0.344 (inactive)
CCn1c(=O)cc(OCC(=O)NCCCN2CCN(c3cccc(Cl)c3)CC2)c2ccccc21 | -2.45 (active)
CC(=NC1CCN(Cc2ccccc2)CC1)c1c(O)[nH]c(=O)[nH]c1=O | -1.22 (inactive)
O=C(NCCc1ccc(Cl)cc1)C1CC(=O)N(C2CCCCC2)C1 (stereo not given) | -0.27 (inactive)
COCc1[nH]nc2c1C(C1C=CCCC1)C(C#N)=C(N)O2 (stereo not given) | 0.327 (inactive)
OC(COc1ccc2ccccc2c1)CN1CCOCC1 (stereo not given) | -0.165 (inactive)
CCC(=O)Nc1ccc2c(c1)nc(CCN1CCN(C)CC1)n2C | 0.254 (inactive)

Compound | B-score
O=C(O)[C@@H]1CCCN1c1ncnc2sc3c(c12)CCC3 | 0.0259 (inactive)
CCOC(=O)N1CCN(CC(=O)Nc2cc(C)nn2-c2nc3ccccc3s2)CC1 | -2.41 (active)
COCCn1c(SCC(=O)Nc2cc(Cl)ccc2OC)nc2c(c1=O)SC(C)C2 (stereo not given) | -2.72 (active)
N#CNC1=NCN(CCc2ccccc2)CN1 | -0.391 (inactive)
CNC(=O)CN1C(=O)c2ccccc2S1(=O)=O | 0.00139 (inactive)
CCN1CCCC1CNC(=O)c1cc2c(=O)n(C)c3ccccc3c2n1C (stereo not given) | -1.39 (inactive)
C=CCOC(=O)C1=C(C)OC(N)=C(C#N)C1c1ccc(F)cc1 (stereo not given) | 0.263 (inactive)
COc1cc(Cl)c(C)cc1NC(=O)CSc1nnc(-c2cccnc2)n1Cc1ccco1 | 1.15 (inactive)
CCOC(=O)CNC(=O)CSc1nnnn1-c1cc(C)ccc1C | 0.408 (inactive)
Cc1ccc(C(C(=O)NC2CCCC2)N(Cc2ccco2)C(=O)CCC(=O)Nc2ccccn2)cc1 (stereo not given) | -0.0611 (inactive)
c1ccc2[nH]c(-c3nc4ccccc4[nH]3)nc2c1 | 0.625 (inactive)
O=S(=O)(c1cccc(-c2nnc(SC(F)F)n2-c2ccccc2)c1)N1CCCCC1 | 0.56 (inactive)
COc1ccc(C(=O)NCCc2ccc(S(N)(=O)=O)cc2)cc1OC | -0.216 (inactive)
COC(=O)c1cc(OC)c(OC)cc1NC(=O)C1CCCO1 (stereo not given) | -0.418 (inactive)
C=CCn1c2ccccc2c2nnc(SC(CC)C(=O)Nc3nc(C)c(C(=O)OCC)s3)nc21 (stereo not given) | 0.9 (inactive)
Cn1c(=O)[nH]c(=O)c2c1nc(N1CCN(CCO)CC1)n2CCSc1nc2ccccc2s1 | -0.514 (inactive)
CCN1C(=O)/C(=C2\SC(N3CCCCC3)=NC2=O)c2ccccc21 | -3.91 (active)
O=C(COc1ccc(Cl)cc1)Nc1ccccc1CO | 0.609 (inactive)
CCCN(CCC)CCNC(=O)c1cc2c(C)nc3ccccc3c2o1 | 0.00891 (inactive)
COC(=O)NC1(C(F)(F)F)NC(=O)N(C2CCCCC2)C1=O (stereo not given) | -0.0429 (inactive)
CCCCCOC(=O)NCCOC(=O)Nc1ccc(C(=O)OCC)cc1 | -2.48 (active)
CCOC(=O)Cn1c(SC)nc2sc3c(c2c1=O)CC(C)(C)OC3 | -0.00652 (inactive)
COc1ccc(OCC(=O)OCCN(C)C)cc1 | 0.389 (inactive)
Cc1ccc(C)c2[nH]c(=O)c(CCNC(=O)CC(C)C)cc12 | 0.426 (inactive)

Compound | B-score
CCOC(=O)c1c(C)[nH]c(C(=O)COc2ccc3c(c2)OCO3)c1C | -0.104 (inactive)
CCc1c(C)sc(NC(=O)c2ccc(Br)o2)c1C(=O)OC | -0.053 (inactive)
O=C(O)c1ccc(-n2cccc2)cc1O | -0.249 (inactive)
CCOc1cc(C(=S)N2CCOCC2)ccc1O | -0.148 (inactive)
CCC1=C(C(=O)OC)C(c2cc(OC)ccc2OC)C(C#N)=C(N)O1 (stereo not given) | 0.513 (inactive)
Cc1cc(C)c2nc(SCCC#N)nc(C)c2c1 | -0.0173 (inactive)
Nc1ccc(-n2nncc2-c2ccco2)cc1 | 0.0134 (inactive)
CSc1nnc2c(n1)OC(c1ccsc1)N(C(C)=O)c1ccccc1-2 (stereo not given) | -8.49 (active)
CCOc1ccc(C(=O)Nc2cc(OC)ccc2OC)cc1 | 0.223 (inactive)
CC[C@]1(O)C[C@@H]2CN(CCc3c([nH]c4ccccc34)[C@@](C(=O)OC)(c3cc4c(cc3OC)N(C)[C@H]3[C@@](O)(C(=O)OC)[C@H](OC(C)=O)[C@]5(CC)C=CCN6CC[C@]43[C@@H]65)C2)C1 | -0.431 (inactive)
Fc1ccc2[nH]c3c(N4CCN(Cc5ccc6c(c5)OCO6)CC4)ncnc3c2c1 | -0.265 (inactive)
COc1ccc(CNC(=O)c2cc3c(=O)n4ccccc4nc3n(CC3CCCO3)c2=N)cc1 (stereo not given) | -1.29 (inactive)
COc1ccc(N2C(=O)CC(N3CCC(C(N)=O)CC3)C2=O)cc1 (stereo not given) | -0.21 (inactive)
CCCCCCOC(=O)NCC(O)c1ccccc1 (stereo not given) | 0.126 (inactive)
CC1CCCC(C)N1CCCNC(=O)c1cc2c(=O)n(C)c3ccccc3c2n1C (stereo not given) | -3.75 (active)
CCCC(=O)Nc1ccccc1N1CCN(C(=O)c2ccccc2)CC1 | 0.0711 (inactive)
COc1cc(C2C(C(=O)Nc3ccc(F)cc3)=C(C)Nc3nc(CCCO)nn32)cc(OC)c1OC (stereo not given) | 0.464 (inactive)
C=CCNC(=O)c1cc(-c2ccccc2O)on1 | -0.349 (inactive)
CC(Nc1nc(N2CCCC2)nc2ccccc12)c1ccccc1 (stereo not given) | -1.8 (inactive)
CCOC(=O)c1c(NC(=O)CSc2nnc(CN3CCOCC3)n2C)sc2c1CCCC2 | -2.5 (active)
CC1=Nn2c(nnc2-c2ccccc2)SC1 | -3.94 (active)
CN(C)CCCn1c(N)c(C#N)c2nc(C#N)c(C#N)nc21 | -0.181 (inactive)
CCC(C)(NC(=O)c1ccccn1)C(=O)NC1CCCCC1 (stereo not given) | -3.41 (active)
